For assay [1], the target named is Cellular tumor antigen p53 (Homo sapiens) (UniProt P04637). As to the kind of experiment: TOX21_p53_BLA_p4_ratio: Tox21 HCT-116 p53 Agonism Beta-lactamase Assay, Ratio, Phase 4 (AID 2283601). In outline:
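HCT-116 p53 beta-lactamase reporter cells (4000/well) preincubated 5 h, then compound (217-fold dilution of DMSO stock) for 16 h at 37C. CCF4-AM substrate added 2 h at room temperature; 460/530 nm emission ratio fitted upward versus DMSO.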

Assay [2] can be described thus: Tanguay_ZF_120hpf_AXIS_legacy: (Legacy) Oregon State University Tanguay Lab 120 Hour Post-fertilization zebrafish Assay for Body Axis Malformation (AID 2283635).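 As to AC50: potency for an increased fraction of larvae scored with body axis malformation.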 In outline:
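Chorion is removed with pronase at 4 hpf, then single 6 hpf embryos are dosed (final DMSO 0.64%) and held statically at 28C in sealed, foil-covered plates. At 120 hpf body axis malformation is recorded as present or absent.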

Assay [3] in a line: Tanguay_ZF_120hpf_EYE_legacy: (Legacy) Oregon State University Tanguay Lab 120 Hour Post-fertilization zebrafish Assay for Eye Malformation (AID 2283636).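 Also: binary presence or absence of eye malformation scored by brightfield in 120 hpf larvae.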 In outline: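 Dechorionated Tropical 5D zebrafish embryos, one per well from 6 hpf, static exposure to 120 hpf at 28C, 0.64% DMSO. Eye malformation scored present/absent by brightfield; dead embryos not scored.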
Assay [4] can be described thus: Tanguay_ZF_120hpf_SNOU_legacy: (Legacy) Oregon State University Tanguay Lab 120 Hour Post-fertilization zebrafish Assay for Snout Malformation (AID 2283637). In outline:
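Dechorionated tropical 5D wild-type zebrafish embryos exposed statically from 6 to 120 hpf at 28C, one per well, in 0.64% DMSO. Snout malformation scored as present/absent by brightfield at 120 hpf; dead embryos not scored.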

Assay [5] is described as follows: Tanguay_ZF_120hpf_JAW_legacy: (Legacy) Oregon State University Tanguay Lab 120 Hour Post-fertilization zebrafish Assay for Jaw Malformation (AID 2283638).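 As to AC50: active means more embryos with jaw malformation than DMSO controls.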 In outline: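 Steps: dechorionate 4 hpf embryos (pronase); plate 1/well at 6 hpf; add test chemical, 0.64% DMSO final; seal, cover, hold at 28C statically to 120 hpf; score jaw defect presence/absence microscopically. Dead embryos not scored.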

Assay [6] can be described thus: Tanguay_ZF_120hpf_OTIC_legacy: (Legacy) Oregon State University Tanguay Lab 120 Hour Post-fertilization zebrafish Assay for Otic Vesicle Malformation (AID 2283639). Put shortly: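 Otic vesicle malformation is read as a yes/no morphology call at 120 hpf. Exposure is static at 28C with 0.64% (vol/vol) DMSO; embryos that die are excluded from non-mortality endpoints.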

Assay [7] is described as follows: Tanguay_ZF_120hpf_BRAI_legacy: (Legacy) Oregon State University Tanguay Lab 120 Hour Post-fertilization zebrafish Assay for Brain Malformation (AID 2283641). In outline:
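Wild-type 5D larvae, static waterborne exposure to 120 hpf, 28C, 0.64% v/v DMSO. Brightfield scoring of brain defects, binary; dead embryos excluded. Positive ctrl 5uM trimethyltin chloride.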

The nature of assay [8]: Tanguay_ZF_120hpf_MORT_legacy: (Legacy) Oregon State University Tanguay Lab 120 Hour Post-fertilization zebrafish Assay for Mortality (AID 2283633).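 As to AC50: fitted as increase in binary mortality versus DMSO negative control.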 Put shortly:
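5D WT zebrafish, chorion removed 4 hpf; 1 embryo/well from 6 hpf; static exposure to 120 hpf, 28C, dark, sealed. Final DMSO 0.64%. Readout: binary mortality, brightfield, 24 + 120 hpf; DMSO as negative control.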

Assay [9] can be described thus: Tanguay_ZF_120hpf_YSE_legacy: (Legacy) Oregon State University Tanguay Lab 120 Hour Post-fertilization zebrafish Assay for Yolk Sac Edema (AID 2283634).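 As to AC50: actives raise the incidence of yolk sac edema above the DMSO baseline.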 Put shortly:
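Dechorionate (pronase, 4 hpf) → place one 6 hpf embryo per well → static compound exposure, sealed and foil-covered, 28C, to 120 hpf → record yolk sac edema as present or absent. Final DMSO 0.64%.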

Assay [10] can be described thus: Tanguay_ZF_120hpf_PE_legacy: (Legacy) Oregon State University Tanguay Lab 120 Hour Post-fertilization zebrafish Assay for Pericardial Edema (AID 2283640).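 As to AC50: potency for increased incidence of pericardial edema versus DMSO baseline.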 In outline: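 Embryos from wild-type 5D adults were staged, then dosed in 0.64% DMSO. They were kept sealed in the dark at 28C until 120 hpf. Pericardial edema was then recorded as present or absent.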

Inconclusive results are not listed. The source made the active and inactive calls. The calls were made as follows: active = hit-call score of the fitted dose curve at least 0.9, where 1 is the maximum; inconclusive = response in the unintended direction; inactive = score below 0.9.

Sequence of Cellular tumor antigen p53 (Homo sapiens) (P04637 whole entry, looked up): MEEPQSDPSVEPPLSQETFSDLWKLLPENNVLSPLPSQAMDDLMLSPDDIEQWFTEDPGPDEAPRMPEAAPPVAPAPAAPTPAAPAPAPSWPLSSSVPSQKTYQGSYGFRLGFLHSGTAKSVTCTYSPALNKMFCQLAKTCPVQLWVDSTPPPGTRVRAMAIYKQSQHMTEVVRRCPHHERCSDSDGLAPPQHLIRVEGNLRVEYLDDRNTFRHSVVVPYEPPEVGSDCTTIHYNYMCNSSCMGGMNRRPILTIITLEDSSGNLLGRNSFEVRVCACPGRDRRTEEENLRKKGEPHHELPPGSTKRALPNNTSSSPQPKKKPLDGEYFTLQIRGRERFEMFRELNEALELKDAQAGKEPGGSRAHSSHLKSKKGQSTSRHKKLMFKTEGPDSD

Take `CCn1nc(C)c2c1C(=O)NCC(c1ccc(O)cc1)=N2`: the outcome in assay [1], in assay [2], in assay [3], in assay [4], in assay [5] and in assay [6] was inactive. In addition, in assay [7], the compound was classed as inactive.

In the case of `OCCOCCOCCO`, the result in [1], in assay [8], in assay [9], in assay [2], in [3] and in assay [5] was inactive. The compound was called inactive in [6] and in assay [7].

Consider `CCCC(CCC)C(=O)O`, for which the call in [8], in assay [9], in [2], in [3], in [4] and in [5] was inactive. Besides, the result in assay [6], in assay [10] and in [7] was inactive.

Regarding `CCCCC(CC)C(=O)OCCOCCOCCOC(=O)C(CC)CCCC` (stereo not given), the outcome in assay [1], in assay [9], in assay [2], in assay [3], in [4] and in assay [5] was inactive. In addition, the compound was called inactive in [6], in [10] and in [7].

With `CCCCOC(=O)c1ccccc1`, the outcome in assay [1], in assay [9], in [2], in assay [3], in [4] and in assay [5] was inactive. Besides, the compound was called inactive in [6] and in [10].

For `c1ccc2ncccc2c1`, the result in [1], in [9], in assay [2], in assay [3], in [4] and in [5] was inactive. For the same compound, the call in assay [6], in [10] and in [7] was inactive.

By AC50 is commonly meant the midpoint of the concentration-response curve, whichever way the signal moves. With `O=C(O)c1cccc(C[C@@H]2COc3ccc(OCc4nc5cc(F)ccc5s4)cc3[C@@H]2O)c1`, the result in assay [1], in [3], in assay [6] and in [7] was inactive. Besides, the AC50 in assay [8] was 26 µM (active); in assay [9] it was 5.39 µM (active); in assay [2], 5.78 µM (active); in assay [4], 3.99 µM (active); in [5], 9.13 µM (active); in assay [10] it was 0.953 µM (active).

Consider `CCCCN1C(=O)[C@@H]([C@H](O)C2CCCCC2)NC(=O)C12CCN(Cc1ccc(Oc3ccc(C(=O)O)cc3)cc1)CC2`, for which the AC50 in assay [1] is 57.9 µM (active). For the same compound, the call in assay [9], in assay [2], in assay [4], in [5], in assay [6] and in assay [10] was inactive. Moreover, the compound was called inactive in assay [7].

With `NC(=O)NN=Cc1ccc([N+](=O)[O-])o1`, the result in assay [1], in assay [9], in [2], in [4], in assay [5] and in assay [10] was inactive. The result in assay [7] was inactive.

In the case of `C=CN1CCCC1=O`, the outcome in [1], in assay [9], in assay [2], in assay [3], in assay [4] and in assay [5] was inactive. Further, the compound was classed as inactive in [6].

In the case of `OC[C@H]1O[C@@H]2O[C@H]3[C@H](O)[C@@H](O)[C@@H](O[C@H]4[C@H](O)[C@@H](O)[C@@H](O[C@H]5[C@H](O)[C@@H](O)[C@@H](O[C@H]6[C@H](O)[C@@H](O)[C@@H](O[C@H]7[C@H](O)[C@@H](O)[C@@H](O[C@H]1[C@H](O)[C@H]2O)O[C@@H]7CO)O[C@@H]6CO)O[C@@H]5CO)O[C@@H]4CO)O[C@@H]3CO`, the result in [8], in assay [9], in assay [2], in assay [3], in assay [4] and in assay [5] was inactive. Also, the result in assay [6], in assay [10] and in assay [7] was inactive.

On to `Nc1ccn([C@@H]2O[C@H](CO)[C@@H](O)[C@@H]2O)c(=O)n1`, for which the compound was classed as inactive in assay [8], in assay [9], in [2], in assay [3], in assay [4] and in assay [5]. For the same compound, the call in [6], in assay [10] and in assay [7] was inactive.

In the case of `CCCCCCCCCC`, the outcome in assay [1], in assay [9], in assay [2], in assay [3], in assay [4] and in [5] was inactive. For the same compound, the outcome in [6], in assay [10] and in [7] was inactive.

On to `O=C1CN(N=Cc2ccc([N+](=O)[O-])o2)C(=O)N1`, for which the result in [1], in [3], in [4], in assay [6] and in assay [7] was inactive.

Take `O=C(O)c1ccc2c(c1)nc(C(=O)NC1CCN(C3CC3)CC1)n2Cc1cc(-c2ccc(Cl)s2)on1`: the result in [1], in [9], in [2], in assay [4], in [5] and in assay [10] was inactive. Further, in [7], the call was inactive.

Take `O=C(N[C@H](CO)[C@H](O)c1ccc([N+](=O)[O-])cc1)C(Cl)Cl`: the result in assay [1] was inactive.

Regarding `Cn1c(=O)c2[nH]cnc2n(C)c1=O`, the result in assay [1], in assay [8], in assay [9], in assay [2], in [3] and in assay [4] was inactive. For the same compound, the outcome in [5], in assay [6] and in assay [10] was inactive.

For `C=CCc1cc(S(=O)(=O)c2ccc(O)c(CC=C)c2)ccc1O`, the compound was classed as inactive in assay [8], in assay [9], in assay [2], in assay [3], in assay [4] and in [5]. Also, the compound was classed as inactive in [6], in assay [10] and in [7].

These data come from PubChem BioAssay (EPA / NIEHS).
